Test results as given in PubChem BioAssay (NCI).
This is part of a sample that, as a whole, favours compounds with a hit. Of some 83,000 tested, about 20% had one in any assay.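 A percent growth of 40 corresponds to 60% growth inhibition; 0 means no net growth; -100 means all cells died. Active threshold: below 10.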 Unmarked numbers belong to inactive results. The source made the active and inactive calls.

Columns and labels:
Assay in all cases: NCI-60 one-dose screen, 48 h (100 = growth as untreated, 0 = no growth, -100 = all killed)
Conditions in all cases: 10 µM unless noted
[1] = test system: HCT-15 colon
[2] = test system: HT29 colon
[3] = test system: SNB-75 CNS
[4] = test system: SNB-19 CNS
[5] = test system: U251 CNS
[6] = test system: PC-3 prostate
[7] = test system: SK-MEL-5 melanoma
[8] = test system: UACC-62 melanoma
[9] = test system: LOX IMVI melanoma
[10] = test system: SK-MEL-28 melanoma

| Structure (SMILES) | growth [1] | growth [2] | growth [3] | growth [4] | growth [5] | growth [6] | growth [7] | growth [8] | growth [9] | growth [10] |
| --- | --- | --- | --- | --- | --- | --- | --- | --- | --- | --- |
| Oc1ccc(Nc2ncnc3c2sc2ncccc23)cc1 | 50.9% | 43.4% | 40.9% | 27.6% | 24.4% | 47.4% | 27.7% | 3.13% (active) | 8.47% (active) | 65.7% |
| COc1cc(C)c2c(=O)c3c(oc2c1)C(=O)c1c(O)c(OC)cc(O)c1C3=O | 5.54% (active) | 68.1% | -13.2% (active) | 20.2% | 10.8% | -8.33% (active) | -43.8% (active) | 22.5% | 3.56% (active) |  |
| CN(C)c1ccc(/C=N/Nc2nnc3n2N=C(c2ccc(Cl)cc2)CS3)cc1 | 92.5% | 105% | 96.3% | 89.6% | 95% | 82.1% | 92.1% | 98.6% | 98.8% |  |
| COc1ccc(NC(=O)C2c3ccccc3C(=O)N(CC(C)C)C2c2cccs2)cc1 (centres undefined) | 98.9% | 101% | 92.6% | 111% | 96% | 95.1% | 89.1% | 89.5% | 86.3% | 105% |
| COc1ccc(NC(=O)/C=C/c2ccc(Cl)c(Cl)c2)cn1 | 51.6% | 93.5% | 102% | 91.2% | 87.4% | 74.3% | 71.4% | 77.6% | 93.6% |  |
| CC(C)c1ccc(Cn2ccc3c4c(N)nc(NC5CC5)nc4ccc32)cc1 | -80.6% (active) | -76.2% (active) | -94.4% (active) | -85.1% (active) | -95.1% (active) | -82% (active) | -96.1% (active) | -93.1% (active) | -90.2% (active) |  |
| CC(=O)c1cccc(Nc2ncnc3ccc(NC(=O)c4ccco4)cc23)c1 | 86.8% | 82.9% | 94.3% | 93.6% | 98.1% | 83.7% | 70.4% | 84.1% | 92.5% | 98.7% |
| CNCc1ccccc1CN(CC(=O)Nc1ccc2c(c1)CC1(C2)C(=O)Nc2ncccc21)C(=O)C(C)(C)C (centres undefined) | 111% | 105% | 83.2% | 103% | 103% | 98% | 103% | 99.8% | 97.4% |  |
| COc1ccc(/C=c2\c(=O)n(-c3ccccc3)c3nn4c(n23)=NNC42CCCCC2)cc1 | 102% | 106% | 87.7% | 93.9% | 103% | 90.1% | 100% | 93.2% | 95.1% | 111% |
| Fc1ccc2c(CN3CCO[C@H](COc4cccc(Cl)c4)C3)c[nH]c2c1 | 59.1% | 47.4% | 59% | 56.8% | 44.7% | 36.7% | 63.4% | 60.2% | 45.9% |  |
| O=C(N=Nc1c(Cl)c(O)c2ccccc2c1O)C(=O)Nc1cccc(C(F)(F)F)c1 | 68.9% | 73.6% | 31.3% | 92.6% | 74.6% | 58.2% | 72.4% | 83.2% | 14.7% | 101% |
| C/C=C(\C)C(C(=O)NC1CCCCC1)N(C(=O)C1CCc2cc(F)ccc2O1)c1ccc([N+](=O)[O-])cc1 (centres undefined) | 74% | 74.4% | 72.8% | 85.7% | 93.1% | 72.7% | 42.1% | 70.1% | 87.7% |  |
| CC(C)[C@H](CN)NC[C@H](C)NS(=O)(=O)c1ccc(C(C)(C)C)cc1 | 99.3% | 65.5% | 84.2% | 111% | 87.1% | 83.5% | 86.8% | 111% | 99.9% |  |
| N#Cc1nc(-c2cccc(Br)c2)cc(-c2ccc(Nc3nc(N4CCCCC4)nc(N4CCCCC4)n3)cc2)c1N | -39% (active) | -24.6% (active) | -45.1% (active) | 52.7% | -15.8% (active) | 12% | -49.3% (active) | -35.9% (active) | -95.7% (active) |  |
| COc1cccc2nc(Nc3cccc(NC(=O)c4ccc(N5CCN(C)CC5)c(C(F)(F)F)c4)c3)ccc12 | -10.4% (active) | -67.7% (active) | -7.68% (active) | 48.4% | -24.6% (active) | 22% | 48.8% | -38.4% (active) | -96.7% (active) |  |
| O=C(OCc1ccc2c(Cl)cc(Cl)c(O)c2n1)c1cc2ccccc2[nH]1 | -50.2% (active) | -81.1% (active) | -94.8% (active) | 34.8% | -92.6% (active) | -79.8% (active) | -97.6% (active) | -70.7% (active) | -91.2% (active) |  |
| CC(=O)c1ccc(Nc2nc(Cl)nc(Oc3c(Cl)cccc3Cl)n2)cc1 | 89.7% | 73.6% | 75% | 81.9% | 76.9% | 72.5% | 79.1% | 80.6% | 87.9% |  |
| CCCCCc1c(C)[nH]c(/C=C2\N=C(c3ccc[nH]3)C=C2CC)c1C | -83.5% (active) | -86.9% (active) | -81.4% (active) | -95.4% (active) | -95.3% (active) | -89.3% (active) | -96.5% (active) | -97.4% (active) | -90.7% (active) | -97.4% (active) |
| Cc1ccc(NC(=O)Cn2nncc2CN2C(=O)CSC2=O)cc1C | 94.5% | 105% | 93.3% | 97.9% | 103% | 99.3% | 98.7% | 102% | 93.6% |  |
| COc1ccc(-c2oc(=O)ccc2-c2cc(OC)c(OC)c(OC)c2)cc1F | 68.2% | 44.4% | 106% | 92.1% | 81.9% | 66.4% | 66.5% | 53.6% | 67.4% |  |
| Cc1[nH]nc2ccc3nc(-c4ccc5[nH]ncc5c4)c4c(c3c12)CCCC4 | 16.2% | 22.1% | 6.45% (active) | 35.8% | 26.4% | 26.5% | 10.4% | 10.1% | 29.6% |  |
| COc1c(B(O)O)cccc1-c1nc2ccc3[nH]ncc3c2c2c1CCCC2 | 25.4% | 37.9% | -2.29% (active) | 12.5% | 13.2% | 18.4% | 42.3% | 26.6% | -15.4% (active) |  |
| Cc1cc(O)c(C2=NN(c3ccc(S(N)(=O)=O)cc3)C(c3ccc(Cl)cc3)C2)c(C)c1Cl (centres undefined) | 65.2% | 55.1% | 67.4% | 89.8% | 70% | 12.1% | 81.7% | 53% | 52.4% | 76.3% |
| CCNS(=O)(=O)c1ccc(C)cc1 | 98.5% | 117% | 85.2% | 103% | 105% | 95.7% | 140% | 106% | 100% | 115% |
| Cc1ccc(O)c(Cc2ccccc2)c1 | 107% | 97.2% | 74.9% | 96.9% | 94.6% | 79.9% | 109% | 90.2% | 96.4% | 108% |
| O=C1C(Cl)=C(N/N=c2/[nH][nH]/c(=N/NC3=C(Cl)C(=O)c4ccccc4C3=O)c3ccccc23)C(=O)c2ccccc21 | 83.9% | 102% | 63.6% | 61.9% | 2.88% (active) | 55.5% | 62.6% | 25.7% | 69.8% | 104% |
| c1ccc2c(c1)cnc1ccccc12 | 98.4% | 94.6% | 93.6% | 99.2% | 109% | 102% | 98.5% | 98.9% | 104% | 118% |
| COc1ccc(/C(=C\c2cc(OC)c(OC)c(OC)c2)C(=O)Nc2nc3ccc(Cl)cc3s2)cc1 | 93.2% | 88.3% | 89% | 105% | 90.8% | 87.5% | 87.6% | 77.6% | 92.5% | 107% |
